In paper PMC11062922 (Nature Chemical Biology, 2023) one finds potency estimated from few doses data, which are given here for 2 compounds.

What all share (parameters): species or system human, MV4-11 + K-562 + COLO205 + SK-N-BE2 + OVCAR-8
One test deals with CAMK4. Conditions: read-out: apparent Kd; compound concentrations: 100 nM and 1000 nM (sheet 'Samples'), CATDS: 0.39976270483603599; n = 1.
In a further test the test system is CSNK1A1. To be noted: read-out: apparent Kd; compound concentrations: 100 nM and 1000 nM (sheet 'Samples'), CATDS: 0.27381506430700697; n = 1.
A further test concerns RIOK2. To be noted: read-out: apparent Kd; compound concentrations: 100 nM and 1000 nM (sheet 'Samples'), CATDS: 0.35131899059620803; n = 1.
In a further test the test system is CDC42BPA. Conditions: read-out: apparent Kd; compound concentrations:100 nM and 1000 nM (sheet 'Samples'); n = 1.
The test system of a further test is CDC42BPB. Conditions: read-out: apparent Kd; compound concentrations:100 nM and 1000 nM (sheet 'Samples'); n = 1.
The next test relates to CDC42BPG. Conditions: read-out: apparent Kd; compound concentrations:100 nM and 1000 nM (sheet 'Samples'); n = 1.
Another test has as its system CDKL5. To be noted: read-out: apparent Kd; compound concentrations:100 nM and 1000 nM (sheet 'Samples'); n = 1.
The test system of another test is GRK6. To be noted: read-out: apparent Kd; compound concentrations:100 nM and 1000 nM (sheet 'Samples'); n = 1.
A further test deals with LATS1. To be noted: read-out: apparent Kd; compound concentrations:100 nM and 1000 nM (sheet 'Samples'); n = 1.
The subject of the next test is PKN1. To be noted: read-out: apparent Kd; compound concentrations:100 nM and 1000 nM (sheet 'Samples'); n = 1.
The test system of the next test is PKN2. Conditions: read-out: apparent Kd; compound concentrations:100 nM and 1000 nM (sheet 'Samples'); n = 1.
In a further test the test system is PKN3. To be noted: read-out: apparent Kd; compound concentrations:100 nM and 1000 nM (sheet 'Samples'); n = 1.
Another test relates to PRKAA1. To be noted: read-out: apparent Kd; compound concentrations:100 nM and 1000 nM (sheet 'Samples'); n = 1.
A further test deals with PRKACA. To be noted: read-out: apparent Kd; compound concentrations:100 nM and 1000 nM (sheet 'Samples'); n = 1.
The next test concerns PRKACB. Conditions: read-out: apparent Kd; compound concentrations:100 nM and 1000 nM (sheet 'Samples'); n = 1.
A further test relates to PRKAG1. To be noted: read-out: apparent Kd; compound concentrations:100 nM and 1000 nM (sheet 'Samples'); n = 1.
The next test deals with PRKAG2. To be noted: read-out: apparent Kd; compound concentrations:100 nM and 1000 nM (sheet 'Samples'); n = 1.
Another test relates to PRKCA. To be noted: read-out: apparent Kd; compound concentrations:100 nM and 1000 nM (sheet 'Samples'); n = 1.
Another test deals with PRKCD. Conditions: read-out: apparent Kd; compound concentrations:100 nM and 1000 nM (sheet 'Samples'); n = 1.
In a further test the test system is PRKG1. Conditions: read-out: apparent Kd; compound concentrations:100 nM and 1000 nM (sheet 'Samples'); n = 1.
A further test deals with PRKX;PRKY. To be noted: read-out: apparent Kd; compound concentrations:100 nM and 1000 nM (sheet 'Samples'); n = 1.
The subject of a further test is ROCK1. To be noted: read-out: apparent Kd; compound concentrations:100 nM and 1000 nM (sheet 'Samples'); n = 1.
For the next test, the system named is ROCK2. To be noted: read-out: apparent Kd; compound concentrations:100 nM and 1000 nM (sheet 'Samples'); n = 1.
The test system of the next test is RPS6KA5. Conditions: read-out: apparent Kd; compound concentrations:100 nM and 1000 nM (sheet 'Samples'); n = 1.
The subject of the next test is RPS6KB1. Conditions: read-out: apparent Kd; compound concentrations:100 nM and 1000 nM (sheet 'Samples'); n = 1.

In the case of `COc1ccc(C2=C(N3CCc4ccccc43)C(=O)NC2=O)cc1` [SB-361058], the potency estimated from few doses with CAMK4 is 1170 nM; with CSNK1A1, 2590 nM; with RIOK2, 1480 nM.

For the compound `COc1ccc(C[C@@H](CN)NC(=O)c2cc(Br)c(-c3ccnc4[nH]ccc34)s2)cc1.COc1ccc(C[C@@H](CN)NC(=O)c2cc(Br)c(-c3ccnc4[nH]ccc34)s2)cc1.Cl.Cl` [GSK1389063A], the potency estimated from few doses is 757 nM in the test on CDC42BPA; 80.7 nM with CDC42BPB; 21.2 nM in the test with CDC42BPG; 1370 nM in the test with CDKL5; 93 nM in the test with GRK6; 287 nM in the test with LATS1. The potency estimated from few doses in the test with PKN1 is 339 nM; in the test on PKN2, 897 nM; with PKN3 it was 921 nM; in the test with PRKAA1, 1570 nM; in the test on PRKACA it was 11.7 nM; in the test on PRKACB, 23.5 nM. Further, the potency estimated from few doses with PRKAG1 was 976 nM; in the test with PRKAG2 it was 863 nM; in the test with PRKCA, 2340 nM; with PRKCD it was 1750 nM; in the test on PRKG1, 27.3 nM; in the test with PRKX;PRKY it was 127 nM. Further, the potency estimated from few doses was 17.9 nM in the test with ROCK1, 21.5 nM in the test on ROCK2, 899 nM in the test with RPS6KA5 and 130 nM with RPS6KB1.
